Results on one molecule are retold here after the supplement of paper PMC4466140.

Experiment in all cases: SPOT peptide array binding signal intensity (averaged, normalized) (arbitrary units (background-subtracted, floor 0; scale differs between SH3 domains)); higher = stronger binding of the SH3 domain to the peptide
One experiment has as its target SpBzz1-D2. The essentials: (§1)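 To measure binding, SH3 domains from four yeast species were fused to GST, expressed in E. coli BL21(DE3) and purified on glutathione Sepharose. Each domain was incubated at 10 μg/ml overnight at 4°C on cellulose membranes with synthetic 15-mer peptides whose cysteines were replaced by serines. Anti-GST antibody, an HRP anti-mouse secondary and luminol were used for detection, and images were quantified with Genespotter. Reported binding signal is normalized, background-subtracted spot intensity averaged over replicates, in arbitrary units that differ between domains.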

The target of a further experiment is SpCyk3. The essentials:
as §1

The next experiment has as its target SpHof1. The essentials: as §1
A further experiment concerns the target SpHof1-2. The essentials:
as §1

In a further experiment the target is SpHof1-3. The essentials: as §1
The target of the next experiment is SpHse1. The essentials:
as §1

The target in a further experiment is SpLsb1. The essentials:
as §1

A further experiment concerns the target SpLsb4. The essentials:
as §1

The next experiment deals with SpMyo1. The essentials: as §1
The target in another experiment is SpNbp2. The essentials: as §1
The target in the next experiment is SpPex13. The essentials: as §1
The target in another experiment is SpRvs167. The essentials:
as §1

The next experiment concerns the target SpSla1-D1-D2. The essentials:
as §1

Another experiment addresses SpSla1-D3. The essentials: as §1

B1: unnamed (peptide)
chain: QHQQRQPKRPKRYSL
Consider B1, for which the “SPOT peptide array binding signal intensity” value with SpBzz1-D2 is 1.5; with SpCyk3 it was 10.5; in the experiment with SpHof1 it was 81; in the experiment with SpHof1-2, 18.8; with SpHof1-3, 169; with SpHse1, 75.2. Further, the “SPOT peptide array binding signal intensity” value with SpLsb1 stood at 73.8; with SpLsb4 it was 2350; in the experiment with SpMyo1 it was 7.75; with SpNbp2, 267; with SpPex13, 12; with SpRvs167, 26.8. The “SPOT peptide array binding signal intensity” value was no more than 0 with SpSla1-D1-D2 and 6 with SpSla1-D3.
